{
  "source": "PubChem BioAssay (Tox21)",
  "note": "Records with an inconclusive call do not appear. A number with no mark means an inactive call. Calls of active or inactive are those of the source. Calls come from the whole dose curve; as a rule, active = well fitted cell-killing curve with a large enough effect in the repeat runs; inconclusive = weak or mixed curves, or effect the other way; inactive = no such curve, though single readings can be large or run the other way. % is set by controls: 0 for no effect and ±100 for the full control effect; potency is the fitted concentration of half-maximal effect.",
  "data": [
    {"assay": "qHTS assay to identify small molecule antagonists of the thyroid receptor (TR) signaling pathway - cell viability counter screen (AID 743064); note: nearly all actives have a fitted effect of over 50% in size", "settings": "GH3.TRE-Luc viability, CellTiter-Fluor, 24 h; series mostly up to 70.3 µM; activity change, negative = cytotoxic: at the top concentration", "how_it_was_run": "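In-well cytotoxicity read by CellTiter-Fluor (30 min, 37 C) following 23.5 h exposure of GH3 cells bearing a TRE-luciferase sensor. Compounds were added alongside 1 nM (final) T3 to drive TR transactivation.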", "values": [
      {"compound": "CNC[C@@H]1CC[C@@H](N)[C@@H](O[C@H]2[C@H](O)[C@@H](O[C@H]3OC[C@](C)(O)[C@H](NC)[C@H]3O)[C@H](N)C[C@@H]2N)O1", "activity change, negative = cytotoxic": "5.12%"},
      {"compound": "CCc1ccc(S(=O)(=O)O)cc1", "activity change, negative = cytotoxic": "4.98%"},
      {"compound": "Cc1cc(-c2ccc(N=Nc3c(S(=O)(=O)O)cc4cc(S(=O)(=O)O)cc(N)c4c3O)c(C)c2)ccc1N=Nc1c(S(=O)(=O)O)cc2cc(S(=O)(=O)O)cc(N)c2c1O", "Potency": "23.7 µM (active)"},
      {"compound": "C#CCC(Cc1cnc2nc(N)nc(N)c2n1)c1ccc(C(=O)N[C@@H](CCC(=O)O)C(=O)O)cc1", "note": "(stereo partly drawn)", "activity change, negative = cytotoxic": "-2.37%"},
      {"compound": "CO[C@H]1[C@@H](O)[C@H](N)[C@@H](O[C@H]2O[C@H]([C@H](C)N)CC[C@H]2N)[C@H](O)[C@@H]1N(C)C(=O)CN", "activity change, negative = cytotoxic": "11.8%"},
      {"compound": "CCCCC(O)c1ccccc1", "note": "(stereo not drawn)", "activity change, negative = cytotoxic": "29.5%"},
      {"compound": "CN[C@H]1CCc2cc(OC)c(OC)c(OC)c2-c2ccc(OC)c(=O)cc21", "Potency": "0.119 µM (active)"},
      {"compound": "COc1cc(/C=C/C(=O)N2CCN(CC(=O)N3CCCC3)CC2)cc(OC)c1OC", "activity change, negative = cytotoxic": "13%"},
      {"compound": "O=C(OCc1ccccc1)c1cccnc1", "activity change, negative = cytotoxic": "-10.1%"},
      {"compound": "O=c1[nH]cnc2[nH]cc(CN3CCCCC3)c12", "activity change, negative = cytotoxic": "-18.2%"},
      {"compound": "CC(=O)N[C@@H]1C(O[C@H]2O[C@H](C(=O)O)C(O)[C@H](O)[C@H]2O)[C@H](O)[C@@H](CO)O[C@H]1O[C@@H]1C(C(=O)O)O[C@@H](O[C@H]2[C@H](O)[C@@H](CO)OC(O)[C@@H]2NC(C)=O)[C@H](O)[C@H]1O", "note": "(stereo partly drawn)", "activity change, negative = cytotoxic": "22.8%"},
      {"compound": "O=C[C@H](O)[C@@H](O)[C@H](O[C@H]1O[C@H](CO)[C@@H](O[C@H]2O[C@H](CO)[C@@H](O)[C@H](O)[C@H]2O)[C@H](O)[C@H]1O)[C@H](O)CO", "activity change, negative = cytotoxic": "-18%"},
      {"compound": "OCC(O)COc1ccc(Cl)cc1", "note": "(stereo not drawn)", "activity change, negative = cytotoxic": "1.17%"},
      {"compound": "C=CCN1CCCC1CNC(=O)c1cc(S(N)(=O)=O)cc(OC)c1OC", "note": "(stereo not drawn)", "activity change, negative = cytotoxic": "16.8%"},
      {"compound": "Nc1ccn(C[C@@H](CO)OCP(=O)(O)O)c(=O)n1", "activity change, negative = cytotoxic": "14.6%"},
      {"compound": "CC(=O)[C@@]1(O)CC[C@H]2[C@@H]3C=C(Cl)C4=CC(=O)[C@@H]5C[C@@H]5[C@]4(C)[C@H]3CC[C@@]21C", "activity change, negative = cytotoxic": "4.9%"},
      {"compound": "COC(=O)[C@@H](N)CS", "activity change, negative = cytotoxic": "16.7%"},
      {"compound": "CCCCCCCCCCCCCCCCCC(=O)OCCO", "activity change, negative = cytotoxic": "4.12%"},
      {"compound": "C=C1c2c(Cl)ccc(O)c2C(O)=C2C(=O)[C@]3(O)C(O)=C(C(N)=O)C(=O)[C@@H](N(C)C)[C@@H]3[C@@H](O)[C@H]12", "activity change, negative = cytotoxic": "9.07% [at 32.5 µM]"},
      {"compound": "NC(=S)N=Nc1ccc(NN=C(N)N)cc1", "Potency": "23.7 µM (active)"},
      {"compound": "O=c1oc2cc(O)ccc2s1", "activity change, negative = cytotoxic": "2.02%"},
      {"compound": "Nc1nc2[nH]cc(CCc3ccc(C(=O)N[C@@H](CCC(=O)O)C(=O)O)cc3)c2c(=O)[nH]1", "activity change, negative = cytotoxic": "-10.9%"},
      {"compound": "CCN(CC)CCOC(=O)c1cccnc1", "activity change, negative = cytotoxic": "20.6%"},
      {"compound": "C[N+](C)(CCCCCC[N+](C)(C)C1c2ccccc2-c2ccccc21)C1c2ccccc2-c2ccccc21", "activity change, negative = cytotoxic": "21.4%"},
      {"compound": "O=C1NCCN1c1ncc([N+](=O)[O-])s1", "activity change, negative = cytotoxic": "-5.76% [at 32.5 µM]"},
      {"compound": "CCOc1ccc(N=C(C)Nc2ccc(OCC)cc2)cc1", "activity change, negative = cytotoxic": "-8.43%"},
      {"compound": "CCCCCCCCCCCCCCCC(=O)OC[C@@H](COP(=O)([O-])OCC[N+](C)(C)C)OC(=O)CCCCCCCCCCCCCCC", "activity change, negative = cytotoxic": "9.76%"},
      {"compound": "C=CCCCCCCCCC(=O)OC", "activity change, negative = cytotoxic": "29.5%"},
      {"compound": "Cc1c(O)cc2c(c1C)O[C@](C)(CCC[C@H](C)CCC[C@H](C)CCCC(C)C)CC2", "activity change, negative = cytotoxic": "-15.6%"},
      {"compound": "CCOC(=O)Nc1ccc2c(c1)N(C(=O)CN(C)C)c1ccccc1CC2", "Potency": "48.6 µM (active)"},
      {"compound": "c1ccc2c(CCC3CCNCC3)c[nH]c2c1", "Potency": "18.8 µM (active)"},
      {"compound": "CC(=O)N(CC(C)C(=O)O)c1c(I)cc(I)c(N)c1I", "note": "(stereo not drawn)", "activity change, negative = cytotoxic": "29.3% [at 32.5 µM]"},
      {"compound": "COc1cc(S(C)=O)ccc1-c1nc2ncccc2[nH]1", "note": "(stereo not drawn)", "activity change, negative = cytotoxic": "25.6%"},
      {"compound": "CC(=O)N[C@@H](CC(=O)N[C@@H](CCC(=O)O)C(=O)O)C(=O)O", "activity change, negative = cytotoxic": "28.7%"},
      {"compound": "CO/N=C(\\C(=O)N[C@@H]1C(=O)N2C(C(=O)O)=C(CSC(=O)c3ccco3)CS[C@H]12)c1csc(N)n1", "activity change, negative = cytotoxic": "23.5%"},
      {"compound": "Cc1onc(-c2ccccc2)c1C(=O)N[C@@H]1C(=O)N2[C@@H]1SC(C)(C)[C@@H]2C(=O)O", "activity change, negative = cytotoxic": "18.8%"},
      {"compound": "CCCc1ccc(C(=O)O)cc1", "activity change, negative = cytotoxic": "0.352%"},
      {"compound": "N[C@H](CC(=O)O)C(=O)O", "activity change, negative = cytotoxic": "33%"}
    ]}
  ]
}
